VDR inh = inhibitors of human vitamin D receptor. P11473. VDR-SRC2-3 peptide fluorescence polarization, 2 h. Potency, µM, without a hit: max response, negative = inhibition, usual class: inhibitors. 0.93% of 400,000 active
Target sequence (P11473 whole entry, looked up): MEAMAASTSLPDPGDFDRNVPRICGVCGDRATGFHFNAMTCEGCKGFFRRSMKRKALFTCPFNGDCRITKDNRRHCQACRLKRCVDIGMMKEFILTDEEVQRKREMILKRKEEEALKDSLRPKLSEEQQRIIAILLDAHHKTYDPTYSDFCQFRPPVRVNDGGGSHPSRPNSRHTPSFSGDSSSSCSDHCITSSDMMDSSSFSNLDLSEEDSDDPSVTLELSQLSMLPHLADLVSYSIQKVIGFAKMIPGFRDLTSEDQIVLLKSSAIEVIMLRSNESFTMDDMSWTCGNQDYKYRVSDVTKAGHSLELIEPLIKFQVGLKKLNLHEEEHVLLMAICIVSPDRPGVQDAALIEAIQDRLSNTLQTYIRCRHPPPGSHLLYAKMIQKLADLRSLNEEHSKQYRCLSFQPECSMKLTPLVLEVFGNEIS
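Reagent solutions, kept cold and dark, are dispensed first; compounds are then pinned in at 23 nl, plates briefly spun, and incubated 2 h at ambient temperature. Inhibition of VDR–SRC2-3 peptide binding is read by fluorescence polarization.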
PLK1 PBD inh = inhibitors of human PLK1 polo-box domain binding; Potency, µM, without a hit: max response, negative = inhibition, actives largely listed as inhibitors; Plk1 PBD binding of FITC phosphopeptide, fluorescence polarization; 2.8% of 360,000 active; note: series mostly up to about 57 µM; nearly all actives have a fitted effect of over 65% in size
Sfp inh = Sfp phosphopantetheinyl transferase inhibition. Q9F4F7. Biochemical Sfp PPTase activity, qHTS. Potency, µM, inactives show largest response in the series, negative = inhibition, most hits filed as inhibitors. 3.5% of 310,000 active;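 note: the enzyme is Sfp with the accession as filed and its product quenches rhodamine fluorescence; 0% = enzyme reaction without inhibitor and -100% = no enzyme wells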
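Sfp 15 nM + cpd, 15 min RT; start w/ rhodamine-CoA 5 uM, BHQ-2-YbbR 12.5 uM (final); 50 mM Hepes pH 7.6, 10 mM MgCl2, 0.01% NP-40, 0.01% BSA; read 525/598 nm at 0 and 30 min.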
Tau fibril FP = blocks human tau fibril formation measured by polarization; P10636; K18 P301L tau heparin fibrillization, Alexa594 FP, 6 h; Potency, µM (top dose mostly 57.7 µM), for inactives: at the top dose activity, negative = inhibition, most hits filed as inhibitors; 0.39% of 280,000 active; note: nearly all actives have a fitted effect of over 55% in size
Target sequence (P10636 561-689 P618L limits assumed): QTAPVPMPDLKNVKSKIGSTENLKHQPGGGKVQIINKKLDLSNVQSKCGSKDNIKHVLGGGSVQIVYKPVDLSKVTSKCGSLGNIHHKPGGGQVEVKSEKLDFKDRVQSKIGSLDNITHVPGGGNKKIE
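FP of Alexa 594-tau after heparin (20 uM) induction. Substrate: human K18 P301L, 15 uM unlabeled, 0.24 uM labeled. Buffer 100 mM sodium acetate pH 7. 6 hr, 37 C.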
Tau fluor cs = counter-screen for tau fibril formation inhibitors | AID 1463 | Potency, µM (highest dose often 57.7 µM), for inactives: at the highest dose activity change, negative = decrease | 0.93% of 280,000 active | tau K18 P301L Alexa594 fluorescence, heparin fibrillization; note: nearly all actives have a fitted effect of over 55% in size
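Human tau K18 P301L (15 uM unlabeled, 0.24 uM Alexa 594-labeled) in 100 mM sodium acetate pH 7 with 20 uM heparin, 6 hr at 37 C. ThT 30 uM added, 1 hr ambient; Alexa 594 FP and total fluorescence read at 555/632 nm.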
Tau ThT inhib = tau fibrillization inhibition (ThT binding); P10636; recombinant tau K18 P301L, heparin-induced fibrillization, ThT fluorescence; Potency, µM (series often up to 57.4 µM), for inactives: at the top dose activity, negative = inhibition, actives largely listed as inhibitors; 2.1% of 270,000 active; AID 1460; note: nearly all actives have a fitted effect of over 55% in size
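Using a mix of unlabeled (15 uM) and Alexa 594-labeled (0.24 uM) tau K18 P301L, heparin-triggered fibrillization over 6 hr at 37 C was scored by ThT fluorescence.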
The depositor's hits bear a star; [ ] = remark or other dose. Hits are enriched below; roughly 6% of the tested compounds scored in any of these assays. Calls come from the whole dose curve; as a rule, active = well fitted curve in the direction sought with a large enough effect; inconclusive = small, poorly fitted or top-dose-only effect, or another doubt; inactive = no such curve, though single readings can be large; an effect the other way counts as inactive or inconclusive. Unless noted, % is set by controls: 0 for no effect and ±100 for the full control effect; potency is the fitted concentration of half-maximal effect.

What do the screens show for `COc1cccc(CN(C)Cc2cc(=O)oc3cc(O)c(Cl)cc23)c1`?
VDR inh: 14%; PLK1 PBD inh: -4%; Sfp inh: 79µM*

How did CCCNC(=O)C1(C)CCCN(Cc2cccc(C#N)c2)C1 (stereo not given) do in these assays?
PLK1 PBD inh: 0%

How did COc1ccc(OCC(=O)Nc2c(C(=O)N3CCN(C)CC3)oc3ccccc23)cc1 do in these assays?
VDR inh: -30%; PLK1 PBD inh: 30µM*; Sfp inh: 4%

What do the screens show for `c1cncc(CSc2nnc(-c3cccnc3)n2Cc2ccco2)c1`?
Sfp inh: 16%; Tau fibril FP: 6%; Tau fluor cs: -1%; Tau ThT inhib: -3%

How did O=[N+]([O-])c1ccc(Nc2ccc(F)cc2)cc1 do in these assays?
VDR inh: 5%; PLK1 PBD inh: -5%; Sfp inh: 9%

Results for CN(C(=O)CC1C(=O)NCCN1Cc1ccccc1C(F)(F)F)C1CCOCC1 (stereo not given) ?
VDR inh: inconclusive; PLK1 PBD inh: 11µM*; Sfp inh: 12%

Results for COc1ccccc1NC(=O)c1sc(-c2ccc(Cl)cc2)cc1N ?
VDR inh: 2%; Tau fibril FP: -13%; Tau fluor cs: inconclusive; Tau ThT inhib: inconclusive

How did CC1CCCC2(C1)NC(=S)c1c(sc3c1CCCC3)N2 (stereo not given) do in these assays?
VDR inh: 40µM*; PLK1 PBD inh: 5.3µM*; Sfp inh: 6.3µM*; Tau fibril FP: inconclusive; Tau fluor cs: inconclusive; Tau ThT inhib: 18µM*

How did Cc1ccc(CN2CCc3[nH]c(=S)[nH]c(=O)c3C2)cc1 do in these assays?
VDR inh: -9%; PLK1 PBD inh: -9%; Sfp inh: -13%

How did CC1=C(C(=O)c2ccccc2)C(c2ccc(N3CCOCC3)cc2)NC(=O)N1 (stereo not given) do in these assays?
VDR inh: 4%; PLK1 PBD inh: 3%; Sfp inh: -17%; Tau fibril FP: 1%; Tau fluor cs: -6%; Tau ThT inhib: 25µM*

What do the screens show for `S=C(NCCc1ccccc1)N1CCN(Cc2ccccc2)CC1`?
VDR inh: -1%; PLK1 PBD inh: -4%; Sfp inh: inconclusive; Tau fibril FP: 4%; Tau fluor cs: -14%; Tau ThT inhib: 0%

How did CCCCC1C2C(=O)N(c3ccccc3)C(=O)C2ON1c1ccccc1 (stereo not given) do in these assays?
VDR inh: 4%; PLK1 PBD inh: 4%; Sfp inh: 15%; Tau fibril FP: 0%; Tau fluor cs: -20%; Tau ThT inhib: -8%

What do the screens show for `O=C(Nc1nnc(N2CCCCCC2)s1)Nc1cc(F)ccc1F`?
VDR inh: 4%; Tau fibril FP: 3%; Tau fluor cs: -1%; Tau ThT inhib: 1%

Results for COc1ccc(NC(=O)CCc2nc3c(C)nn(-c4ccc(C)cc4)c3n(C)c2=O)c(OC)c1 ?
VDR inh: 14%; Tau fibril FP: 3%; Tau fluor cs: 9%; Tau ThT inhib: 3%

How did COc1cccc(-c2cc(N(C)Cc3ccco3)ncn2)c1 do in these assays?
VDR inh: 45µM*; Sfp inh: -29%

What do the screens show for `OC1(CN2CCOCC2)C2CN3CCN(C2)CC1(c1ccccc1)C3` (stereo not given)?
VDR inh: -14%; PLK1 PBD inh: 21µM*; Sfp inh: 5%; Tau fibril FP: 7%; Tau fluor cs: 8%; Tau ThT inhib: 0%

How did C/C(=C\c1ccco1)C1C(C#N)=C(N)Oc2n[nH]c(-c3ccc(C)cc3)c21 (stereo not given) do in these assays?
VDR inh: -5%; PLK1 PBD inh: -8%; Sfp inh: inconclusive; Tau fibril FP: -10%; Tau fluor cs: inconclusive; Tau ThT inhib: -14%

Results for CCOC(=O)C(C)Sc1nnc2ccc3ccccc3n12 (stereo not given) ?
VDR inh: 6%; Tau fibril FP: 6%; Tau fluor cs: -2%; Tau ThT inhib: 3%

Results for O=C(CCSCCC(=O)NCc1ccccc1)NCc1ccccc1 ?
VDR inh: 2%; PLK1 PBD inh: -3%; Sfp inh: 12%; Tau fibril FP: 7%; Tau fluor cs: -1%; Tau ThT inhib: -10%

Results for COc1cc(/C=C(\C#N)C(=O)c2ccc(O)c(O)c2)cc(I)c1O ?
VDR inh: inconclusive; PLK1 PBD inh: 40%; Tau fibril FP: 3%; Tau fluor cs: inconclusive; Tau ThT inhib: 8.9µM*

What do the screens show for `CC(C)Oc1ccc(OCCNC2CCCC2)cc1`?
VDR inh: -7%; PLK1 PBD inh: -6%; Sfp inh: 50µM*; Tau fibril FP: -1%; Tau fluor cs: -4%; Tau ThT inhib: 3%

Results for Cc1ccc(C2(c3ccc(C)cc3)CC2C(=O)Nc2ccc([N+](=O)[O-])cc2O)cc1 (stereo not given) ?
VDR inh: 4%; PLK1 PBD inh: -2%; Sfp inh: 19%; Tau fibril FP: inconclusive; Tau fluor cs: 10µM*[quencher]; Tau ThT inhib: -14%

Results for S=C1SCN(Cc2ccccc2)CN1Cc1ccccc1 ?
VDR inh: 16%; PLK1 PBD inh: 0%; Sfp inh: -10%

What do the screens show for `C=C(c1ccc2nc(NC(=O)OC)[nH]c2c1)c1cccs1`?
VDR inh: -8%; PLK1 PBD inh: -2%

Results for CCOc1cc(/C=C2\C(=O)N(Cc3ccc(C)cc3)C(C)=C2C(=O)OC)ccc1O ?
VDR inh: inconclusive; PLK1 PBD inh: 1%; Sfp inh: 18µM*; Tau fibril FP: inconclusive; Tau fluor cs: inconclusive; Tau ThT inhib: 25µM*

Results for COc1ccc(-c2nnc(NC(=O)c3ccc(S(=O)(=O)N4CCCc5ccccc54)cc3)o2)cc1 ?
VDR inh: -8%; PLK1 PBD inh: 32µM*; Sfp inh: 12%; Tau fibril FP: 0%; Tau fluor cs: -23%; Tau ThT inhib: -20%

Results for Cn1c(C(=O)Nc2cccc(Cl)c2)cc2c(=O)n(C)c3ccccc3c21 ?
VDR inh: -6%; Tau fibril FP: -11%; Tau fluor cs: -12%; Tau ThT inhib: 3%

How did CC(=O)C[C@H]1c2ccccc2S(=O)(=O)N1c1ccccc1 do in these assays?
VDR inh: -7%; PLK1 PBD inh: -6%

What do the screens show for `CC1(C)CC(=O)c2cc(-c3nc(-c4ccc(Br)cc4)cs3)c(=O)n(-c3ccccc3)c2C1`?
VDR inh: -1%; Tau fibril FP: -17%; Tau fluor cs: -12%; Tau ThT inhib: 5%

What do the screens show for `CCC(Sc1nc2ccncc2[nH]1)C(=O)Nc1cc(C)ccc1C` (stereo not given)?
VDR inh: -7%; Tau fibril FP: -16%; Tau fluor cs: -13%; Tau ThT inhib: 5%

Screens deposited in PubChem by National Center for Advancing Translational Sciences (NCATS).
